This note sets out measurements from the supplement of paper PMC11634586.

SMILES strings stand for the structures. A number with no mark means an inactive call.

For this assay, the system named is NCI-H1688. Put plainly: inhibition of cell viability relative to untreated control (fraction); higher = stronger growth inhibition, active = 0.5 or more. The following applies: 30 µM; 24 h. Summed up: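 Compounds from a natural compound library (TargetMol) were tested at 30 µM on NCI-H1688 small cell lung cancer cells for 24 h at 37°C under 5% CO2. Cell Counting Kit-8 absorbance at 450 nm, read in triplicate, gave the viability. The values express inhibition of cell viability as a fraction relative to untreated cells.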
Take `COc1cc2c(cc1OC)[C@@H]1Cc3ccc(OC)c(OC)c3CN1CC2` [Tetrahydropalmatine]: the “inhibition of cell viability” value is 0.242.
With `O=C1O[C@H]([C@H](O)CO)C([O-])=C1O.[Na+]` [Sodium erythorbate] the figure was 0.0513; with `COc1c(O)cc2oc3cc(O)c(CC=C(C)C)c(O)c3c(=O)c2c1CC=C(C)C` [Mangostin], 1 (active); with `Cc1nc(C)c(C)nc1C` [Tetramethylpyrazine], 0.202.
For the compound `CN(N=O)C(=O)N[C@@H](C=O)[C@@H](O)[C@H](O)[C@H](O)CO` [Streptozocin], the “inhibition of cell viability” value was 0.214.
Take `CC1=C(/C=C/C(C)=C/C=C/C(C)=C/C=C/C=C(C)/C=C/C=C(C)/C=C/C2=C(C)CCCC2(C)C)C(C)(C)CCC1` [Beta-Carotene]: the “inhibition of cell viability” value was 0.426.
For `COc1ccc(/C=C\c2cc(OC)c(OC)c(OC)c2)cc1O` [Combretastatin A4], the “inhibition of cell viability” value was 0.823 (active).
On to `CC12CCC(CC1=O)C2(C)C` [D-Camphor], for which the “inhibition of cell viability” value is 0.123.
Turning to `C=C1CC[C@H]2O[C@]2(C)CC[C@@H]2[C@@H]1CC2(C)C` [Caryophyllene oxide], the “inhibition of cell viability” value is -0.0678.
In the case of `C[C@@H]1CCCCCCCCCCCCC(=O)C1` [Muscone], the “inhibition of cell viability” value is -0.148.
On to `CC1=C(C/C=C(\C)CCC[C@H](C)CCC[C@H](C)CCCC(C)C)C(=O)c2ccccc2C1=O` [Vitamin K1], for which the “inhibition of cell viability” value is -0.199.
With `C=C1C[C@@]2(O)O[C@@]3(C[C@H]2C(C)C)[C@@H](C)CC[C@@H]13` [Curcumol], the “inhibition of cell viability” value is -0.0691.
With `OC[C@@H](O)[C@@H](O)CO` [Erythritol] the figure was 0.038.
For `CC[C@H](C)[C@H](N)C(=O)O` [isoleucine], the “inhibition of cell viability” value was -0.178.
Turning to `O=C(O)C=CC=Cc1ccccc1` [5-Phenyl-2,4-pentadienoic acid], the “inhibition of cell viability” value was -0.102.
With `CC1=CC(=O)CC(C)(C)C1=O` [Ketoisophorone], the “inhibition of cell viability” value is -0.175.
Take `COc1ccc(-c2coc3cc(O)cc(O)c3c2=O)cc1` [Biochanin A]: the “inhibition of cell viability” value was -0.0526.
With `Oc1cc(O)c2c(c1)OC(c1ccc(O)c(O)c1)C(OC1(c3ccc(O)c(O)c3)Oc3cc(O)cc(O)c3C(O)C1O)C2` (stereo unspecified) [Proanthocyanidins], the “inhibition of cell viability” value was -0.126.
With `NCCc1c[nH]cn1` [Histamine] the figure was 0.233.
For the compound `O=C(O)C(O)Cc1ccc(O)c(O)c1` (stereo unspecified) [Sodium Danshensu], the “inhibition of cell viability” value is -0.0463.
Turning to `O=c1c2cc(O)c(O)cc2oc2cc(O)c([C@@H]3O[C@H](CO)[C@@H](O)[C@H](O)[C@H]3O)c(O)c12` [Mangiferin], the “inhibition of cell viability” value is -0.186.
For the compound `COc1cc2ccc(=O)oc2cc1OC` [Scoparone], the “inhibition of cell viability” value is -0.0332.
With `COc1ccc(-c2cc(=O)c3c(O)cc(O[C@@H]4O[C@H](CO[C@@H]5O[C@@H](C)[C@H](O)[C@@H](O)[C@H]5O)[C@@H](O)[C@H](O)[C@H]4O)cc3o2)cc1O` [Diosmin], the “inhibition of cell viability” value was -0.00104.
With `COc1cc(C[C@H]2C(=O)OC[C@@H]2Cc2ccc(OC)c(OC)c2)ccc1O` [Arctigenin] the figure was 0.431; with `C[n+]1cccc(C(=O)[O-])c1` [Trigonelline], -0.0163.
For the compound `Cc1cc(O)cc(O)c1C(=O)O` [Orsellinic acid], the “inhibition of cell viability” value is -0.313.
Turning to `C[C@]12C[C@H](O)[C@H]3[C@@H](CCC4=CC(=O)CC[C@@]43C)[C@@H]1CC[C@@H]2C(=O)CO` [Corticosterone], the “inhibition of cell viability” value was 0.0335.
`CC(C)=CCCC(C)CCO` (stereo unspecified) [Citronellol]: the “inhibition of cell viability” value is 0.283.
Regarding `C[C@H](CCC(=O)O)[C@H]1CC[C@H]2[C@@H]3CC[C@@H]4C[C@H](O)CC[C@]4(C)[C@H]3CC[C@]12C` [Lithocholic acid], the “inhibition of cell viability” value was -0.0194.
For the compound `COc1cc(CCC(=O)O)ccc1O` [Hydroferulic acid], the “inhibition of cell viability” value was 0.0171.
With `C[C@@H]1[C@H](O)[C@@H](C)/C=C/C=C/C=C/C=C/C=C/C=C/C=C/[C@H](O[C@@H]2O[C@H](C)[C@@H](O)[C@H](N)[C@@H]2O)C[C@@H]2O[C@](O)(C[C@@H](O)C[C@@H](O)[C@H](O)CC[C@@H](O)C[C@@H](O)CC(=O)O[C@H]1C)C[C@H](O)[C@H]2C(=O)O` [Amphotericin B], the “inhibition of cell viability” value was 0.0269.
